# Experimental data from ChEMBL document CHEMBL3988442, “University of Dundee, Small-Polar-MMV Screening Library” (2021).
# In all, about 48,000 compounds went through this assay and about 13,000 (27%) showed an effect of 50% or more. Some of the results follow.
# Test system: Wolbachia pipientis
# Experiment: Anti-Wolbachia Cell-Based Screen
# Assay type: functional
# Set-up: scale not given: in the data most compounds retested in dose-response had high values
# Conditions: 5 µM
row,Compound,Percent Effect [%]
1,Cn1cc(CN2CCC[C@]3(C(=O)O)CN(c4cnccn4)CC[C@@H]23)cn1,-2.616
2,O=C(NCCn1ccnc1)N1CCCN(Cc2cccs2)CC1,115.6
3,CCCS(=O)(=O)NCCc1ncc(CC)s1,98.37
4,CCn1[nH]c(C)c2c(C(F)(F)C(F)(F)F)cc(=O)nc1-2,-26.97
5,CC1N(CC2CC2)C(=O)COC12CCN(C(=O)c1cccs1)CC2 (stereo not given),8.45
6,Cc1cc(CNc2ccc(C(=O)N3CCc4ccccc43)cn2)on1,23.63
7,CN(C)c1ccc(C(=O)N2CCCC2c2ccc(Cl)cc2)cc1 (stereo not given),5.929
8,COc1cc(C)nc(N2CCN(C(=O)c3cc(Cl)c[nH]3)CC2)n1,7.277
9,Fc1ccc(CCC2CCCN(Cc3c[nH]cn3)C2)c(F)c1 (stereo not given),-3.071
10,CC(C)CCN1C2(CCN(C(=O)N(C)C)C2)c2ccccc2S1(=O)=O (stereo not given),108.8
11,CC(=O)N1CCC(C(=O)Nc2nnc(C(F)(F)F)[nH]2)CC1,-2.768
12,CS(=O)(=O)N1CCN(CC(O)COc2ccc(Cl)cc2)CC1 (stereo not given),153.2
13,CCN(CC)C(=O)Cn1cc(C(=O)NCCc2nc(C)c(C)s2)nn1,-0.7768
14,CN(C(=O)CN1CCCC1Cc1ccccc1)c1ccccc1 (stereo not given),21.48
15,O=c1cc(N2CCCCC2)cnn1CCCn1cccn1,21.14
16,CC(C)Sc1ccc(C(C)Nc2nc3c(cnn3C)c(=O)[nH]2)cc1 (stereo not given),-4.166
17,COc1cc(OC)cc(C(=O)NCc2nn(C)c3c2COCC3)c1,121.8
18,NS(=O)(=O)c1ccc(CNC(=O)c2ccc(Cl)cc2F)cc1,-5.173
19,CCCn1cc(C(=O)NCc2nnc(-c3ccc(C)nc3)o2)c(C)n1,141.9
20,COc1cccc(-c2noc(-c3ccc(NCC(C)C)nc3)n2)c1OC,-21.63
21,CCc1nnsc1C(=O)N(C)Cc1ccc(C)o1,0.8104
22,CC(CN1CCOCC1)NCC1CCN(c2cnn(C)c(=O)c2)CC1 (stereo not given),-0.8467
23,c1ccc2c(c1)COC1(CCCCC1)N2,87.69
24,CCNC(=O)[C@@H]1C[C@H](N)CN1Cc1ccc(Sc2ccc(C)cc2)o1,11.39
25,Cc1nc(CN2CCC3(CC2)C(=O)N(C)CCN3C)cs1.O=C(O)C(F)(F)F.O=C(O)C(F)(F)F.O=C(O)C(F)(F)F,99.41

row,Compound,Percent Effect [%]
1,C=Cc1ccc(CN2CCCC3(CNC(=O)c4ccccc4O3)C2)cc1 (stereo not given),88.72
2,Cc1cc(C(=O)N2CCc3ncc(CN4CCCC4)n3CC2)no1.O=C(O)C(F)(F)F,-20
3,Cc1c(Br)cccc1C(=O)NC(C)CN1CCCC1=O (stereo not given),-7.738
4,Cn1ccnc1COc1ccc(NC(=O)CCC2CCCO2)cc1 (stereo not given),7.737
5,CCOc1ccccc1-c1noc(CN2CC(n3cccn3)C2)n1,-3.661
6,O=C(c1cc(C2CC2)[nH]n1)N1CCN(Cc2ccc(Cl)cc2)CC1,91.65
7,Cc1nc(CNCC2CCCN2c2cccnn2)oc1C (stereo not given),-10.17
8,COc1ccc(CCC2CCCCN2)cc1.Cl (stereo not given),100.4
9,CN(C)c1ncccc1CNC(=O)N1CCCC1c1ccsc1 (stereo not given),-3.064
10,Cc1cccc(N2CCCC3(C2)CN(S(C)(=O)=O)CCO3)c1 (stereo not given),-0.08325
11,CCC(C)NC(=O)c1cc(S(=O)(=O)N(C)C)c(C)s1 (stereo not given),107
12,COc1ccc(CNc2ncc(-c3cc(C)no3)c(C(C)C)n2)cc1,97.64
13,O=C(NCc1cccnc1-n1cccn1)C1CC(=O)N(CC2CC2)C1 (stereo not given),-9.395
14,O=C(Nc1ccnc2ccnn12)c1ccc(N2CCC(O)CC2)cc1,5.741
15,Cc1cc(C[S+]([O-])CC(=O)NCc2ccccc2)no1 (stereo not given),111.1
16,CNC(=O)[C@@H](c1ccccc1)N1CCC[C@H]1C(=O)NC1CCCCC1.Cl,13.78
17,O=C(O)C(F)(F)F.c1csc(CN2CCc3ncnc(C4CCOC4)c3CC2)n1 (stereo not given),8.568
18,Cc1ccc(C(=O)NCCN2CCOCC2)c(=O)[nH]1,10.08
19,COCCN1CCN(CC(=O)N(C)Cc2cccc(F)c2)CC1C (stereo not given),-2.425
20,CCCn1nnnc1CSCc1cn2c(C)cccc2n1,8.521
21,O=C(O)C(F)(F)F.O=C(c1cscn1)N1CC[C@@H]2[C@@H]1CCN2C1CCOCC1,97.96
22,CC(Cc1ccco1)NC(=O)CCn1cccn1 (stereo not given),-2.22
23,CC(C)n1cc2cc(NC(=O)Cn3cnnn3)ccc2n1,0.8884
24,CCOCC1CCN(C(=O)C(c2c(F)cccc2F)N(C)C)CC1 (stereo not given),-13.66
25,c1cnc(N2CCO[C@H]3CN(CC4CCCC4)C[C@H]32)cn1,112.8

row,Compound,Percent Effect [%]
1,Cc1nccn1-c1ccccc1CNC(=O)c1cn(CCN)nn1,1.636
2,CCc1ccc(C(=O)N2CCN(CCS(C)(=O)=O)CC2)o1,-5.31
3,CC(C)CN(CC(C)C)Cn1ncc2cn(-c3ccccc3)nc2c1=O,8.982
4,Cc1cc(CN2CCc3nc(C(C)C)nc(O)c3CC2)c(C)s1,120.7
5,Cc1cnn(C2CCCN(C(=O)Cc3ccc(C)s3)C2)c1 (stereo not given),107.6
6,CN(C)S(=O)(=O)N1CCN(Cc2ccnc(N3CCCC3)n2)CC1,116.4
7,COc1ccccc1-c1csc(-c2cccc(C(=O)O)c2)n1,1.276
8,CCCS(=O)(=O)N1CCC2(CCC(=O)N(CCc3ccncc3)C2)CC1,3.257
9,COc1ccc(CNC2(Cc3cc(CC(C)C)on3)COC2)cc1,1.284
10,CC(CNS(=O)(=O)CCCC#N)c1ccsc1 (stereo not given),-6.761
11,CCC[C@@H]1CN(Cc2ccc3c(c2)OCCO3)C[C@H]1C(=O)O,-6.164
12,O=C(O)c1nc(SCc2ccc(F)cc2)ncc1Br,202.4
13,Cc1nc(C)c(CCN2CCC(Oc3ccccc3F)CC2)s1,-50.47
14,Cc1cc(N2CCN(C(=O)Cc3ccc4c(c3)OCO4)CC2)cc(C)n1,-8.837
15,COc1ccc(S(=O)(=O)Nc2cccnc2-n2cncn2)cc1C,-1.49
16,O=C(Cn1cccn1)NCC1(c2ccccc2)CC1,8.498
17,Cc1cccc(CN2CCN(C(=O)[C@@H]3CSCN3C)CC2)c1,0.2793
18,COCC1CC2(CCN(Cc3cnn(C)c3)CC2)CN1c1ncccn1.O=C(O)C(F)(F)F.O=C(O)C(F)(F)F (stereo not given),-8.289
19,Cc1cncc(C(=O)N[C@@H]2CC[C@@H](N3CCOCC3)[C@@H]2O)c1,120
20,COCC(=O)N1CCCCC1c1nc(C)c2c(n1)N(CC1CC1)C(=O)C2 (stereo not given),105.7
21,COc1ccc(CC(=O)N2CCC[C@@H](N)[C@@H]2c2ccccc2F)cc1.Cl,65.32
22,CC(C)NC(=O)N[C@H]1C[C@@H](c2nc(-c3ccc(F)cc3)no2)N(C)C1,-4.692
23,CC1(c2[nH]ncc2C(N)=O)CCN(S(=O)(=O)c2ccccc2)CC1,129
24,CC(=O)NCC(=O)NCC1Cn2nnc(-c3cccc(F)c3)c2CO1 (stereo not given),-8.609
25,COCC(C)(CCO)NC(=O)Nc1cccc(F)c1C (stereo not given),-3.176

row,Compound,Percent Effect [%]
1,Cc1ncsc1CN1CCN(C)C2(CCC(=O)N(CCO)CC2)C1 (stereo not given),-3.684
2,CCCNS(=O)(=O)Cc1ccc(Br)cc1,-14.67
3,CN(C)CCNc1cc(-c2ncccc2O)c2cc[nH]c2n1,15.75
4,O=C(c1cnns1)N1CCN(c2ccc(F)cc2Cl)CC1,-2.521
5,CC(C)(C)CN(CCO)C(=O)Nc1cccc(N2CCNC2=O)c1,0.4334
6,Cc1cc(C)n2nc(CC(=O)N3CC[C@H]4NCCC[C@]4(CO)C3)nc2n1,5.114
7,O=C1NCc2ccc(NC(=O)C3CCCN3c3nccs3)cc21 (stereo not given),-9.996
8,COCCN1CCC2(CC1)COc1ccccc1S(=O)(=O)N(C)C2,110
9,Cc1csc(C2CCCN(C(=O)c3cnc4n[nH]c(C)c4c3)C2)n1 (stereo not given),-1.582
10,COc1ncccc1NC(=O)NC(C)(C)c1ncc(C)s1,4.256
11,COC[C@@]12CC[C@@H](N3CCOCC3)C[C@H]1CCN(c1ncccc1F)C2,-2.051
12,CCC(=O)Nc1nnc(CCCOc2ccccc2)s1,-6.738
13,CC(C)n1cnnc1CN(C)C(=O)c1cc(COc2ccccc2)[nH]n1,-4.684
14,CCNC(=O)[C@@H]1C[C@H](N)CN1C(=O)c1cccc(CCC(C)(C)O)c1,102.7
15,COCc1nc(C(=O)N2CCCCC2Cn2cccn2)cs1 (stereo not given),0.9161
16,Cc1cc(N(C)C)nc(N(C)Cc2csc(C)n2)n1,-1.887
17,O=C(NCc1csc(Br)c1)c1ccc(=O)[nH]n1,9.228
18,CCc1cc(C(=O)N2CCCn3nc(CCC(=O)O)cc3C2)cs1,-7.139
19,Cn1cccc1C(=O)N1CCCC1c1ccc(CN2CCOCC2)cn1 (stereo not given),73.28
20,CC(C)c1ccn(C2(C(=O)O)CCN(c3ccncc3F)CC2)n1,-3.994
21,CCO[C@@H]1CC[C@H]2[C@H]1OCCN2C(=O)C1CCOCC1,0.9043
22,Cn1ccnc1CN1CCN(Cc2cc(-c3ccccc3)no2)CC1,10.9
23,CCc1ocnc1C(=O)N1CCOCC1CC(=O)c1ccccc1 (stereo not given),-28.11
24,O=C(O)C(F)(F)F.O=C1CCCN1Cc1ncn2c1CN(C(=O)N1CCCC1)CCC2,106.2
25,COCCCNS(=O)(=O)c1cc(C)sc1C,1.598
